The subject of the assay is CLK2. As to conditions: concentration: 1 μM, replicates: in singlicate; n = 1.
Take `CN(C)S(=O)(=O)c1cc(-c2ccc3nccc(-c4cccc(S(N)(=O)=O)c4)c3c2)cnc1N` [GSK1669921]: the “%Inh” value came to 86%.

Consider `CCS(=O)(=O)c1ccc(OC)c(Nc2nccc(-c3c(-c4cccc(NC(=O)c5c(F)cccc5F)c4)nn4ncccc34)n2)c1` [GSK326180], for which the “%Inh” value was 0%.

On to `COc1cc(Nc2nccc(N3CCC(NC(=O)c4cc5ccccc5s4)C3)n2)cc(OC)c1OC` (stereo not drawn) [GSK1379760], for which the “%Inh” value turned out to be 0%.

Consider `Cc1ccc(F)c(C(=O)Nc2cccc(-c3nn4ccccc4c3-c3ccnc(Nc4cccc(F)c4)n3)c2)c1F` [GSK361061], for which the “%Inh” value was found to be 0%.

With `Clc1ccc(-c2nn3ncccc3c2-c2ccnc(Nc3ccc4c(c3)OCCO4)n2)cc1` [GW829116], the “%Inh” value is 0%.

In the case of `CCCCc1nn2ncccc2c1-c1ccnc(Nc2ccc(N3CCN(C)CC3)cc2)n1` [GW684941], the “%Inh” value worked out at 3%.

On to `CCn1c(-c2nonc2N)nc2c(C#CC(C)(C)O)ncc(OCCCCN)c21.O=C(O)C(F)(F)F.O=C(O)C(F)(F)F` [GSK507274], for which the “%Inh” value amounted to 69%.

As to `O=C(NC1CCN(c2ccnc(Nc3ccc(F)cc3)n2)C1)c1cc2ccccc2s1` (stereo not drawn) [GSK1379716], the “%Inh” value was found to be 0%.

For the compound `COc1cc2c(cc1OCCN1CCNCC1)ncc1c3ccc(C#N)cc3[nH]c21`, the “%Inh” value stood at 86%.

For the compound `COc1cc(Nc2nccc(N3CCC(NC(=O)Nc4cccc(C(C)=O)c4)C3)n2)cc(OC)c1OC` (stereo not drawn) [GSK1379753], the “%Inh” value was 0%.

`O=C(Nc1cccc(-c2nn3ccccc3c2-c2ccnc(Nc3cccc(C(F)(F)F)c3)n2)c1)c1c(F)cccc1F` [GSK292658]: the “%Inh” value is 0%.

Turning to `CN(c1ccc(NC(=O)Nc2cc(C(F)(F)F)ccc2F)cc1)c1ccnc(Nc2ccc(S(N)(=O)=O)cc2)n1` [GW809893], the “%Inh” value is on record as 13%.

For the compound `Cc1cccc(NC(=O)Nc2ccc(Oc3ncnc4ccn(C)c34)cc2)c1`, the “%Inh” value is recorded as 0%.

For the compound `Cl.c1ccc(-c2ccc3c(Nc4ccc5[nH]ccc5c4)ccnc3c2)nc1` [GW440138], the “%Inh” value is reported as 0%.

Regarding `CN1CCN(CCCNc2nccc(-c3c(-c4ccc(F)cc4)nn4cc(C(F)(F)F)ccc34)n2)CC1` [GW621581], the “%Inh” value is recorded as 15%.

Take `C[C@@H](Oc1cc(-n2cnc3cc(-c4ccnc(NCCS(C)(=O)=O)c4)ccc32)sc1C(N)=O)c1ccccc1Cl` [GSK907232]: the “%Inh” value was found to be 4%.

As for `Cc1cccc(Nc2nc(N[C@H]3CCNC3)ncc2C(N)=O)c1.Cl` [GSK2197149], the “%Inh” value came to 71%.

Consider `CCc1ccc(-c2ccc3c(c2)-c2c(cnn2C)S(=O)(=O)N3C)cc1`, for which the “%Inh” value is recorded as 13%.

In the case of `COc1cc(Nc2ncc3c(C)nc(-c4cc5ccccc5[nH]4)n3n2)cc(OC)c1OC` [GW869516], the “%Inh” value is on record as 75%.

`Cc1ccc(S(=O)(=O)Nc2ccc(Nc3nccc(Nc4cccc5[nH]ncc45)n3)cc2)cc1` [GSK581271]: the “%Inh” value is recorded as 0%.

As for `COc1ccc(Nc2nccc(NCCNC(=O)c3cc4ccccc4s3)n2)cc1` [GSK1379896], the “%Inh” value amounted to 0%.

Consider `CN1CCN(Cc2cccc(-c3ccc4c(Nc5ccc(Oc6ccccc6)cc5)ccnc4c3)c2)CC1` [GW578342], for which the “%Inh” value worked out at 6%.

With `COc1ccc(Nc2nccc(N3CCC(NC(=O)Nc4cccc(OC)c4)C3)n2)cc1` (stereo not drawn) [GSK1379742], the “%Inh” value came to 0%.

With `O=C(Nc1n[nH]c2cc(-c3ccoc3)ccc12)C1CC1` [SB-738481], the “%Inh” value is on record as 73%.

On to `Nc1ncnc2c1nc(-c1ccccc1)n2-c1ccccc1` [SKF-97293], for which the “%Inh” value is 28%.

On to `COc1ccc(CNC(=O)NC2CCN(c3ccnc(Nc4ccc(F)cc4)n3)CC2)cc1` [GSK1379788], for which the “%Inh” value is 0%.

For the compound `Cc1occc1-c1ncc(OC[C@@H](N)Cc2c[nH]c3ccccc23)cc1-c1ccc2[nH]nc(C)c2c1.O=C(O)C(F)(F)F` [GSK682037], the “%Inh” value is 63%.

Take `c1ccc(-c2n[nH]cc2Nc2ccnc3ccccc23)nc1` [GW694077]: the “%Inh” value was determined as 94.3%.

Regarding `O=C(Nc1cccc(-c2nn3ncccc3c2-c2ccnc(Nc3ccccc3)n2)c1)c1c(F)cccc1F` [GSK198271], the “%Inh” value stood at 0%.

With `Nc1n[nH]c2cnc(-c3ccccc3)cc12` [SB-642124], the “%Inh” value worked out at 73%.

Take `CC(=O)Nc1nc2cnc(Nc3cc(NC(=O)c4cccc(C5(C#N)CC5)c4Cl)ccc3C)nc2s1`: the “%Inh” value turned out to be 0%.

As for `O=C(Nc1n[nH]c2nc(-c3ccc(O)cc3)ccc12)C1CC1` [SB-710363], the “%Inh” value turned out to be 21%.

In the case of `Cn1cc(-c2[nH]c3cc(NC(=O)[C@H](N)C4CCCCC4)cc4c3c2C=NNC4=O)cn1`, the “%Inh” value is listed as 16%.

The values are drawn from article PMC5540273 (PLoS ONE, 2017).
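Further: KINOMEscan kinase panel screen.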
